From PubChem BioAssay (NCATS)
Records with an inconclusive call do not appear. The source made the active and inactive calls. Unless noted, the call rests on the fitted dose curve; in most records, active means well fitted curve in the direction sought with a large enough effect; inconclusive means small, poorly fitted or top-dose-only effect, or another doubt; inactive means no such curve, though single readings can be large; an effect the other way counts as inactive or inconclusive.

Assays:
[1] = qHTS profiling for inhibitors of Plasmodium falciparum proliferation (AID 504749);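 further: 0% = DMSO vehicle and full inhibition = artemisinin control; nearly all actives have a fitted effect of over 60% in size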; settings: P. falciparum in erythrocytes, SYBR Green DNA, 72 h, at 28.7 µM (top of the series)
In short: (§1)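 Three-day growth assay of blood-stage parasites in erythrocytes (0.3% parasitemia, 2.5% hematocrit) at 37 C, 5% CO2, quantified by SYBR Green DNA staining after overnight detergent lysis.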

3D7 = experiment: as above; settings: P. falciparum in erythrocytes, SYBR Green DNA, 72 h; series mostly up to 28.7 µM
In short: as §1

7G8 = experiment: as above; settings: P. falciparum in erythrocytes, SYBR Green DNA, 72 h; series mostly up to 28.7 µM
In short: as §1

AA1029 = experiment: as above; settings: P. falciparum in erythrocytes, SYBR Green DNA, 72 h; series mostly up to 28.7 µM
In short: as §1

AS120 = experiment: as above; settings: P. falciparum in erythrocytes, SYBR Green DNA, 72 h; series mostly up to 28.7 µM
In short: as §1

ATS189 = experiment: as above; settings: P. falciparum in erythrocytes, SYBR Green DNA, 72 h; series mostly up to 28.7 µM
In short: as §1

ATS95 = experiment: as above; settings: P. falciparum in erythrocytes, SYBR Green DNA, 72 h; series mostly up to 28.7 µM
In short: as §1

C2A = experiment: as above; settings: P. falciparum in erythrocytes, SYBR Green DNA, 72 h; series mostly up to 28.7 µM
In short: as §1

CP185 = experiment: as above; settings: P. falciparum in erythrocytes, SYBR Green DNA, 72 h; series mostly up to 28.7 µM
In short: as §1

CP191 = experiment: as above; settings: P. falciparum in erythrocytes, SYBR Green DNA, 72 h; series mostly up to 28.7 µM
In short: as §1

CP192 = experiment: as above; settings: P. falciparum in erythrocytes, SYBR Green DNA, 72 h; series mostly up to 28.7 µM
In short: as §1

CP194 = experiment: as above; settings: P. falciparum in erythrocytes, SYBR Green DNA, 72 h; series mostly up to 28.7 µM
In short: as §1

CP201 = experiment: as above; settings: P. falciparum in erythrocytes, SYBR Green DNA, 72 h; series mostly up to 28.7 µM
In short: as §1

CP203 = experiment: as above; settings: P. falciparum in erythrocytes, SYBR Green DNA, 72 h; series mostly up to 28.7 µM
In short: as §1

CP211 = experiment: as above; settings: P. falciparum in erythrocytes, SYBR Green DNA, 72 h; series mostly up to 28.7 µM
In short: as §1

[2] = qHTS drug screen for cell cycle checkpoint inhibitors in PARPi-resistant BRCA-mutant ovarian cancer cell lines. (AID 1963452; calls by dose curve); settings: PEO1/OlaR viability, CellTiter-Glo luminescence, 96 h, stronger effect = lower value
In short: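 PEO1, PEO4 and PEO1/OlaR ovarian cancer cells, 600 per well, exposed 96 h at 37C to a dilution series. Viability read by CellTiter-Glo luminescence, normalized to DMSO and empty wells; activity summarized as Z-AUC.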

[3] = Dual reporter qHTS for agonist of Pregnane X Receptor (hPXR) against the NCATS DSHEA and TCM libraries: Fluorescence readout (AID 1920058); settings: PXR dual reporter cells; series mostly up to 40 µM; further: 0% is about no effect
In short: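 Measures viability of the PXR reporter HepG2 line by protease-substrate fluorescence (405/540 nm), taken 1 h after CellTiter-Fluor addition. Substances are tested as concentration series over a ~24 h exposure, with rifampicin as agonist control.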

[4] = target: Nuclear receptor subfamily 1 group I member 2 (Homo sapiens) (UniProt O75469); experiment: Dual reporter qHTS for antagonist of Pregnane X Receptor (hPXR) against the NCATS DSHEA and TCM libraries: Luminescence Readout (AID 1920060); settings: hPXR dual reporter cells, luciferase luminescence, antagonist mode; series mostly up to 40 µM;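 further: HepG2 cells carrying hPXR luciferase reporter stimulated with rifampicin at 2 µM; 0% is about no effect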
Nuclear receptor subfamily 1 group I member 2 (Homo sapiens), sequence (O75469 whole entry, looked up): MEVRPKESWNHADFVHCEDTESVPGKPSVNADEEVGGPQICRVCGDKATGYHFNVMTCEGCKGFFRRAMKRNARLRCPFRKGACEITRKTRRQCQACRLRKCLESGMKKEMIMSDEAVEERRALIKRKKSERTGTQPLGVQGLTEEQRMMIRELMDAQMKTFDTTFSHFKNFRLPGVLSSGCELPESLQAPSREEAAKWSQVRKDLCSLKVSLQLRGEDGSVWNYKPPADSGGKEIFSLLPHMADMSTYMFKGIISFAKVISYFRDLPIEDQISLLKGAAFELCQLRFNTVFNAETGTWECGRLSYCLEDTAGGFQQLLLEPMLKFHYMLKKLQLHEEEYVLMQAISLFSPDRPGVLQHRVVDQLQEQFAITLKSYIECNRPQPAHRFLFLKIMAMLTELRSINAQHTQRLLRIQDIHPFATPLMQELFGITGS
In short: (§2)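 HepG2 hPXR-Luc, 2000 cells/well, charcoal-stripped FBS medium; 5 h attach; RIF 2 uM final; 24 h 37C/5% CO2; CellTiter-Fluor 1 h, fluor 405/540; ONE-Glo 30 min RT, lum.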

[5] = Dual reporter qHTS for antagonist of Pregnane X Receptor (hPXR) against the NCATS DSHEA and TCM libraries: Fluorescence Readout (AID 1920061); settings: PXR dual reporter cells, antagonist mode; series mostly up to 40 µM; further: 0% is about no effect
In short: as §2

[6] = measured here: PEO1 parental Z-AUC

O=CC=O
inactive: activity, negative = inhibition ([1]; parasite line A) 6.37% | activity, negative = inhibition ([1]; parasite line B) 0.163% | Potency (3D7) | Potency (7G8) | Potency (AA1029) | Potency (AS120) | Potency (ATS189) | Potency (ATS95) | Potency (C2A) | Potency (CP185) | Potency (CP191) | Potency (CP192) | Potency (CP194) | Potency (CP201) | Potency (CP203) | Potency (CP211)

CCOc1ccccc1-n1c(C(C)N2CCN(C(=O)COc3ccc(Cl)cc3)CC2)nc2ccccc2c1=O (stereo not given)
inactive: Z-AUC [2] 0.23
-0.0275: Z-AUC ([2]; measured here: PEO4 Z-AUC)
0.347: Z-AUC [2, 6]

S=C(S)N1CCNCC1
inactive: activity, negative = inhibition ([1]; parasite line A) 5.54% | activity, negative = inhibition ([1]; parasite line B) 4.75% | Potency (3D7) | Potency (7G8) | Potency (AA1029) | Potency (AS120) | Potency (ATS189) | Potency (ATS95) | Potency (C2A) | Potency (CP185) | Potency (CP191) | Potency (CP192) | Potency (CP194) | Potency (CP201) | Potency (CP203) | Potency (CP211)

COc1cc(C)[nH]c(=O)c1CNC(=O)c1c(C)n([C@H](C)C2CCOCC2)c2ccccc12
0.504: Z-AUC [2, 6]
0.135: Z-AUC ([2]; measured here: PEO4 Z-AUC)
inactive: Z-AUC [2] 0.466

C/C(O)=C(\C#N)C(=O)Nc1cc(Br)ccc1Br
0.336: Z-AUC [2, 6]
inactive: Z-AUC [2] -0.13
0.627: Z-AUC ([2]; measured here: PEO4 Z-AUC)

CCCN1CCCC2Cc3[nH]ncc3CC21 (stereo not given)
inactive: activity, negative = inhibition ([1]; parasite line A) 7.25% | activity, negative = inhibition ([1]; parasite line B) 13.9% | Potency (3D7) | Potency (7G8) | Potency (AA1029) | Potency (AS120) | Potency (ATS189) | Potency (ATS95) | Potency (C2A) | Potency (CP185) | Potency (CP191)

O=Cc1ccco1
inactive: outcome [3] | outcome [4] | outcome [5] | activity, negative = inhibition ([1]; parasite line A) -15.5% | activity, negative = inhibition ([1]; parasite line B) 9.74% | Potency (3D7) | Potency (7G8) | Potency (AA1029) | Potency (ATS189) | Potency (ATS95) | Potency (C2A) | Potency (CP185) | Potency (CP191) | Potency (CP192) | Potency (CP194) | Potency (CP201) | Potency (CP203) | Potency (CP211)

C[C@]12CC[C@H]3[C@@H](CC[C@@]45O[C@@H]4C(O)=C(C#N)C[C@]35C)[C@@H]1CC[C@@H]2O
inactive: Z-AUC [2] 0.0842
0.794: Z-AUC ([2]; measured here: PEO4 Z-AUC)
0.943: Z-AUC [2, 6]

CNC(=O)OCC[N+](C)(C)C
inactive: activity, negative = inhibition ([1]; parasite line A) 18.2% | activity, negative = inhibition ([1]; parasite line B) 8.99% | Potency (3D7) | Potency (7G8) | Potency (AA1029) | Potency (AS120) | Potency (ATS189) | Potency (ATS95) | Potency (C2A) | Potency (CP185) | Potency (CP191) | Potency (CP192) | Potency (CP194) | Potency (CP201) | Potency (CP203)

C=CCN=C=S
inactive: activity, negative = inhibition ([1]; parasite line A) -3.28% | activity, negative = inhibition ([1]; parasite line B) 7.56% | Potency (3D7) | Potency (7G8) | Potency (AA1029) | Potency (AS120) | Potency (ATS189) | Potency (ATS95) | Potency (C2A) | Potency (CP185) | Potency (CP191)

CCOC(=O)c1ccccc1C(=O)OCC
inactive: activity, negative = inhibition ([1]; parasite line A) 8.38% | activity, negative = inhibition ([1]; parasite line B) -4.32% | Potency (3D7) | Potency (7G8) | Potency (AA1029) | Potency (AS120) | Potency (ATS189) | Potency (ATS95) | Potency (C2A) | Potency (CP185) | Potency (CP191) | Potency (CP192) | Potency (CP194) | Potency (CP201) | Potency (CP203) | Potency (CP211)
